A word on the AC50: it is the concentration at which the activity in the assay is half-maximal.

Results filed as inconclusive are left out. Where a structure was tested more than once in an assay, its records may differ in their call. The source made the active and inactive calls. How the source made its calls: active means hit-call score of the fitted dose curve at least 0.9, where 1 is the maximum; inconclusive means response in the unintended direction; inactive means score below 0.9.

guinea pig Sigma Receptor, Non-selective Binding, SIGMAR1 (gene 100135589), sequence (Q60492 whole entry, looked up): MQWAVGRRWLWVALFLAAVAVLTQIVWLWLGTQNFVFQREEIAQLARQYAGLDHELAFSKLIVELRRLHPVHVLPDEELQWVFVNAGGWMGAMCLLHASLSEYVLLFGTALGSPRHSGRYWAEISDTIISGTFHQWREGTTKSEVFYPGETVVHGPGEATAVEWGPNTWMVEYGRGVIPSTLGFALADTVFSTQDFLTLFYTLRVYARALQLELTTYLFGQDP
rat Androgen Receptor (AR), Ar (gene 24208), sequence (P15207 whole entry, looked up): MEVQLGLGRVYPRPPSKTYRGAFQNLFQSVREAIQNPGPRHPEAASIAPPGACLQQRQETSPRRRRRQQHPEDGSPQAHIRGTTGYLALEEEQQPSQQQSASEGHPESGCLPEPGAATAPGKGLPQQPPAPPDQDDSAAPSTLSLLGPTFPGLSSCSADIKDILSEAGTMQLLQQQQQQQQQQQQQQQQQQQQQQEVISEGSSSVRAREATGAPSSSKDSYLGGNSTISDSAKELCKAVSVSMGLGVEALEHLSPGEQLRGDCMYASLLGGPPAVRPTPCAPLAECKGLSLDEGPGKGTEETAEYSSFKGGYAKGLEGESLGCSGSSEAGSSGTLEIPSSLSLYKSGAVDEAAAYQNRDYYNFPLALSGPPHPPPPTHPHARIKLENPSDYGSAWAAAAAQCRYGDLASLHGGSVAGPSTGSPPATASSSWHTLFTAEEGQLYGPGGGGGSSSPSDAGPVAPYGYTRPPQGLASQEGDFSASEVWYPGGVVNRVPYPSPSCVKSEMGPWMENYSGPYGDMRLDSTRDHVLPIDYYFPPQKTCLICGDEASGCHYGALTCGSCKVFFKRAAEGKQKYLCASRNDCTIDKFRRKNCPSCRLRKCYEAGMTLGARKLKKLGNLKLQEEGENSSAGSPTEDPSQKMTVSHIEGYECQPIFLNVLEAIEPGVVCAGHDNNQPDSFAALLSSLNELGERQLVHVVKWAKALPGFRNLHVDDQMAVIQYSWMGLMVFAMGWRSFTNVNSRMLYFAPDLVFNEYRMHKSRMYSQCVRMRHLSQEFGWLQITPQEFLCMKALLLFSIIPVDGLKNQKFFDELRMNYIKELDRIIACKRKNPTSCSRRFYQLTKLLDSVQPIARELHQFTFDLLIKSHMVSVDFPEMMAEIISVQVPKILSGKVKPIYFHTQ
Peroxisome proliferator-activated receptor gamma (Homo sapiens), sequence (P37231 whole entry, looked up): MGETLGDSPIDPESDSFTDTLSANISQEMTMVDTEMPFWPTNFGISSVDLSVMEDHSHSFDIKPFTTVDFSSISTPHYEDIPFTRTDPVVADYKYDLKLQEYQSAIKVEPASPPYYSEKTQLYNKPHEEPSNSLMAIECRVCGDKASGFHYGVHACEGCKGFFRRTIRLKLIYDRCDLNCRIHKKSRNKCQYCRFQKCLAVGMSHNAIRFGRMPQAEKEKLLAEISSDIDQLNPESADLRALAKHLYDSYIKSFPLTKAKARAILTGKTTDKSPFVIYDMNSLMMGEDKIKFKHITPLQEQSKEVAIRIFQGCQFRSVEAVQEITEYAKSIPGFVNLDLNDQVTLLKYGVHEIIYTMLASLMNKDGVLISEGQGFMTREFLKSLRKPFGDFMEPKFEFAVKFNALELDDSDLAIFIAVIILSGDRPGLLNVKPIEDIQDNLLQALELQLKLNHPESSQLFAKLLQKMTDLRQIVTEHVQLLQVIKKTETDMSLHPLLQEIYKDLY
human Adenosine Transporter (Adot), SLC29A1 (gene 2030), sequence (Q99808 whole entry, looked up): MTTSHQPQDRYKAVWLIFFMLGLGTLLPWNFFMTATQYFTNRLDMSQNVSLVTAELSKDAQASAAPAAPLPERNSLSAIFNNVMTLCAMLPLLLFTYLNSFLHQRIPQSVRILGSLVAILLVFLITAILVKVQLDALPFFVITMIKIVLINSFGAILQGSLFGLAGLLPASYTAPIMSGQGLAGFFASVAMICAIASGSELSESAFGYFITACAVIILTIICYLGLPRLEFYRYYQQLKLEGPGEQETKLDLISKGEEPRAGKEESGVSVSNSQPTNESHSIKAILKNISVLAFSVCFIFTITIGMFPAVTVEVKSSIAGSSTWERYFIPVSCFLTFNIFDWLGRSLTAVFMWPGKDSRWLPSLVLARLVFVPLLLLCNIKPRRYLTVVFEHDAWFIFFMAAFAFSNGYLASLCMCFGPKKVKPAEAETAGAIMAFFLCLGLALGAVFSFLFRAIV

One assay addresses rat Androgen Receptor (AR), Ar (gene 24208) (UniProt P15207). Nature of the assay: NVS_NR_rAR: NovaScreen (NVS) Nuclear Receptor Binding Assay for rat Androgen Receptor (AR) (AID 2283366). In outline:
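Actives from a duplicate single-concentration (25 uM) primary run went on to concentration series. Displacement of radioligand was counted by filtration and scintillation, 18 h post-dose, using prostate extracts from testosterone-pretreated rats, with DMSO as baseline.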
In the case of `CCCC1COC(Cn2cncn2)(c2ccc(Cl)cc2Cl)O1` (stereo unspecified), the molecule was classed as inactive. Still for that read-out and setting: for `N#CC(CCc1ccc(Cl)cc1)(Cn1cncn1)c1ccccc1` (stereo unspecified) the value was “inactive”; for `CCOC(=O)CC(SP(=S)(OC)OC)C(=O)OCC` (stereo unspecified), “inactive”; for `CO/C=C(/C(=O)OC)c1ccccc1Oc1cc(Oc2ccccc2C#N)ncn1`, “inactive”.

For a further assay, the target named is guinea pig Sigma Receptor, Non-selective Binding, SIGMAR1 (gene 100135589) (UniProt Q60492). The assay can be described thus: NVS_OR_gSIGMA_NonSelective: NovaScreen (NVS) Nuclear Receptor Binding Assay for guinea pig Sigma Receptor, Non-selective Binding (AID 2283367). The essentials:
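Test chemicals were screened in duplicate at 25 uM, then in concentration series if active, against radioligand binding to guinea pig brain membranes; filtration and scintillation counting at 1 h measured remaining bound ligand.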
`CCCC1COC(Cn2cncn2)(c2ccc(Cl)cc2Cl)O1` (stereo unspecified): the AC50 was 25 µM (active).

Consider `CNC(=S)S`, for which the molecule was classed as inactive.

Take `CCON=C(CC)C1=C(O)CC(c2c(C)cc(C)cc2C)CC1=O` (stereo unspecified): the outcome was inactive.

On to `C=CCC1=C(C)[C@@H](OC(=O)[C@@H]2[C@@H](C=C(C)C)C2(C)C)CC1=O`, for which the AC50 was 37.4 µM (active).

With `N#Cc1nn(-c2c(Cl)cc(C(F)(F)F)cc2Cl)c(N)c1S(=O)C(F)(F)F` (stereo unspecified), the result was inactive. Turning to `CCc1nn(C)c(C(=O)NCc2ccc(C(C)(C)C)cc2)c1Cl`, the concentration at half-maximal activity (AC50) was 16.2 µM (active). On the same count and under the same terms, for `CON(C)C(=O)Nc1ccc(Cl)c(Cl)c1` the value was 12 µM (active). For the molecule `OC(c1ccc(Cl)cc1)(c1cncnc1)c1ccccc1Cl` (stereo unspecified), the molecule was classed as inactive. For the molecule `CCOC(=O)CC(SP(=S)(OC)OC)C(=O)OCC` (stereo unspecified), the AC50 is 11.4 µM (active). As to `CC1COC(Cn2cncn2)(c2ccc(Oc3ccc(Cl)cc3)cc2Cl)O1` (stereo unspecified), the concentration at half-maximal activity (AC50) was 1.27 µM (active).

The next assay addresses human Adenosine Transporter (Adot), SLC29A1 (gene 2030) (UniProt Q99808). Nature of the assay: NVS_TR_hAdoT: NovaScreen (NVS) Transporter Assay for human Adenosine Transporter (Adot) (AID 2283368). The essentials:
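Binding displacement on U937 extracted protein, read 1 h post-dose by filtration and scintillation counting. Primary duplicate test at 25 uM, then singleton concentration series with 50 uM top; DMSO baseline.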
As for `N#CC(CCc1ccc(Cl)cc1)(Cn1cncn1)c1ccccc1` (stereo unspecified), the molecule was called inactive. On to `COc1nc(C)nc(NC(=O)NS(=O)(=O)c2ccccc2CCC(F)(F)F)n1`, for which the AC50 is 0.0855 µM (active) and the result was inactive. As for `CO/C=C(/C(=O)OC)c1ccccc1Oc1cc(Oc2ccccc2C#N)ncn1`, the molecule was classed as inactive.

The test system of the next assay is guinea pig Dopamine Transporter (DAT), gene 100714898. The assay can be described thus: NVS_TR_gDAT: NovaScreen (NVS) Transporter Assay for guinea pig Dopamine Transporter (DAT) (AID 2283369).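 Further: active compounds lower bound radioligand signal relative to DMSO.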 In outline: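 Test chemicals were incubated 2 h with guinea pig striatal membranes and a radioligand; bound label was separated by filtration and counted. Screening ran at 25 uM, followed by concentration-response testing to a 50 uM maximum.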
Regarding `COC(=O)C(C)Oc1ccc(Oc2ccc(Cl)cc2Cl)cc1` (stereo unspecified), the outcome was inactive. For `C=CCC1=C(C)[C@@H](OC(=O)[C@@H]2[C@@H](C=C(C)C)C2(C)C)CC1=O`, the AC50 is 20.3 µM (active). For the molecule `CCCCOC(=O)c1ccccc1C(=O)OCCCC`, the half-maximal activity concentration (AC50) was 19.5 µM (active) and the outcome was inactive. For the molecule `C#CCOS(=O)OC1CCCCC1Oc1ccc(C(C)(C)C)cc1` (stereo unspecified), the AC50 was 15.6 µM (active). In the case of `C=CCC1=C(C)C(OC(=O)C2C(C=C(C)C)C2(C)C)CC1=O` (stereo unspecified), the AC50 was 26.2 µM (active) and the molecule was called inactive. On to `COc1ccc(C(c2ccc(OC)cc2)C(Cl)(Cl)Cl)cc1`, for which the AC50 was 14 µM (active). As for `CC1=C(C(=O)Nc2ccccc2)SCCO1`, the AC50 was 13.9 µM (active). On the same count and under the same terms, for `Fc1ccc(Oc2ccnc3cc(Cl)cc(Cl)c23)cc1` the value was 13.8 µM (active); for `CC1COC(Cn2cncn2)(c2ccc(Oc3ccc(Cl)cc3)cc2Cl)O1` (stereo unspecified), 12.3 µM (active).

A further assay concerns the target Peroxisome proliferator-activated receptor gamma (Homo sapiens) (UniProt P37231). Nature of the assay: NVS_NR_hPPARg: NovaScreen (NVS) Nuclear Receptor Binding Assay for human Peroxisome Proliferator-activated Receptor gamma (PPARg) (AID 2283370). The essentials: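 Fluorescence polarization measures competitive binding to extracted PPARg in a cell-free format. Reading is taken at 2 h; activity is signal loss relative to DMSO. Screening at 25 uM in duplicate preceded confirmatory dose series.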
For `COc1cnc(OC)n2nc(NS(=O)(=O)c3c(OCC(F)F)cccc3C(F)(F)F)nc12`, the call was inactive. On the same count and under the same terms, for `Cc1ccc(-c2c(Cl)nc(C#N)n2S(=O)(=O)N(C)C)cc1` the value was “inactive”; for `CCCC1COC(Cn2cncn2)(c2ccc(Cl)cc2Cl)O1` (stereo unspecified), “inactive”; for `CCNc1nc(Cl)nc(NC(C)C)n1`, “inactive”. Still for that read-out and setting: for `Cc1cc(Cl)ccc1OCC(=O)O` the value was “inactive”; for `O=C(O)COc1nc(Cl)c(Cl)cc1Cl`, “inactive”. On to `COP(N)(=O)SC` (stereo unspecified), for which the result was inactive. Still for that read-out and setting: for `N#Cc1nn(-c2c(Cl)cc(C(F)(F)F)cc2Cl)c(N)c1S(=O)C(F)(F)F` (stereo unspecified) the value was “inactive”; for `CCCCOC(=O)c1ccccc1C(=O)OCCCC`, “inactive”; for `C#CCOS(=O)OC1CCCCC1Oc1ccc(C(C)(C)C)cc1` (stereo unspecified), “inactive”. `CCCCC(CC)COC(=O)c1ccccc1C(=O)OCC(CC)CCCC` (stereo unspecified): the result was inactive. Regarding `C=CCC1=C(C)C(OC(=O)C2C(C=C(C)C)C2(C)C)CC1=O` (stereo unspecified), the half-maximal activity concentration (AC50) was 39.1 µM (active) and the call was inactive. For the molecule `C=CC1(C)OC(=O)N(c2cc(Cl)cc(Cl)c2)C1=O` (stereo unspecified), the molecule was classed as inactive. On the same count and under the same terms, for `COc1ccc(C(c2ccc(OC)cc2)C(Cl)(Cl)Cl)cc1` the value was “inactive”; for `CON(C)C(=O)Nc1ccc(Cl)c(Cl)c1`, “inactive”. Same read-out and setting: for `COC(=O)c1ccccc1C(=O)OC` the value was “inactive”; for `Oc1ccccc1-c1ccccc1`, “inactive”; for `CCNc1nc(Cl)nc(NCC)n1`, “inactive”. For `CCCCNC(=O)OCC#CI`, the result was inactive. The same measure, in the same setting: next, `CCOC(=O)CC(SP(=S)(OC)OC)C(=O)OCC` (stereo unspecified): “inactive”; `COc1nc(C)nc(NC(=O)NS(=O)(=O)c2ccccc2CCC(F)(F)F)n1`: “inactive”; `CO/C=C(/C(=O)OC)c1ccccc1Oc1cc(Oc2ccccc2C#N)ncn1`: “inactive”. For the molecule `CCCN(CCC)c1c([N+](=O)[O-])cc(S(N)(=O)=O)cc1[N+](=O)[O-]`, the AC50 was 0.0071 µM (active) and the outcome was inactive.

The target in the next assay is human Serotonin Transporter (SERT), SLC6A4 (gene 6532) (UniProt P31645). The assay can be described thus: NVS_TR_hSERT: NovaScreen (NVS) Transporter Assay for human Serotonin Transporter (SERT) (AID 2283372). The essentials: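 Human platelet membrane preparation; displacement of radioligand from serotonin transporter measured after 1 h by filtration and scintillation counting. Single 25 uM duplicate screen, then concentration series for actives, with DMSO as negative baseline.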
human Serotonin Transporter (SERT), SLC6A4 (gene 6532), sequence (P31645 whole entry, looked up): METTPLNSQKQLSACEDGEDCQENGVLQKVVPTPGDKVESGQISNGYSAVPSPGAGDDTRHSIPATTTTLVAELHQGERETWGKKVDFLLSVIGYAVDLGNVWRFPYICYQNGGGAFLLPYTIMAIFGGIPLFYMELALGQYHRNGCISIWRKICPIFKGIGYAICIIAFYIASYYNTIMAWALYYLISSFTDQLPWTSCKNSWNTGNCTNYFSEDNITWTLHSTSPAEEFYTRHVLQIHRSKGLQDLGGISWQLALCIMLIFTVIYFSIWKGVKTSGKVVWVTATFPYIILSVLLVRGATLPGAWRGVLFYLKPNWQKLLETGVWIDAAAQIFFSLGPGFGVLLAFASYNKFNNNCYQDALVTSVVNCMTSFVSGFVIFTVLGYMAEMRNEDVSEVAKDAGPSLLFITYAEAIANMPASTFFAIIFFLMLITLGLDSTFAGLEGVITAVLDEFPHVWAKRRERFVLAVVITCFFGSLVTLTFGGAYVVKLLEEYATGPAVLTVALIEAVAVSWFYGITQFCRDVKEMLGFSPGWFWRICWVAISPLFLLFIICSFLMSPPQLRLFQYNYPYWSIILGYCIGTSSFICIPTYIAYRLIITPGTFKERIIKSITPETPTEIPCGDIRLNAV
Consider `Cc1cc(Cl)ccc1OCC(=O)O`, for which the molecule was classed as inactive. `O=C(Nc1ccccc1)Nc1ccnc(Cl)c1`: the molecule was classed as inactive.

Take `COc1nc(NC(C)C)nc(NC(C)C)n1`: the molecule was called inactive. For the molecule `COc1nc(C)nc(NC(=O)NS(=O)(=O)c2ccccc2CCC(F)(F)F)n1`, the call was inactive.

The test system of a further assay is rat Norepinephrine Transporter (NET), gene 83511. Nature of the assay: NVS_TR_rNET: NovaScreen (NVS) Transporter Assay for rat Norepinephrine Transporter (NET) (AID 2283373). The essentials: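 Competitive radioligand displacement at the rat NET using forebrain membrane preparations, 1 h incubation, filter-based scintillation readout. Primary testing in duplicate at a single 25 uM concentration; confirmed actives retested across concentrations.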
Consider `CC1=C(C(=O)Nc2ccccc2)SCCO1`, for which the AC50 is 8.37 µM (active). On to `Oc1ccccc1-c1ccccc1`, for which the molecule was classed as inactive.

As to `CCCCNC(=O)n1c(NC(=O)OC)nc2ccccc21`, the outcome was inactive.

Source of the values: PubChem BioAssay (EPA / NIEHS).
